# Assay results from ChEMBL document CHEMBL3988442, “University of Dundee, Small-Polar-MMV Screening Library” (2021).
# Target: AMP-activated protein kinase, AMPK (Homo sapiens) (UniProt P54646+O43741+P54619+Q9UGJ0+Q9Y478+Q13131+Q9UGI9)
# Assay: AMP-dependent Kinase enzyme assay. An in vitro enzyme assay that detects ADP turnover that is directly proportional to AMPK activity. This uses naive AMPK that is activated during the assay with MK-8722
# Type: functional
# Set-up: scale not given: direction of the effect not stated beside the values
# Details: 30 µM
row,SMILES,Percent Effect [%]
1,COc1ccc(CC2(CO)CCN(c3cc(C#N)ccn3)CC2)cc1,112
2,COc1cccc(O[C@H]2CCN(c3nc(C)cc(C)n3)CC[C@@H]2O)c1,1.31
3,Cc1ccc(C)c(CC(=O)NC2CCS(=O)(=O)CC2)c1,-4.86
4,CC(Oc1cccc(Cl)c1)C(=O)Nc1cnn(CC(=O)NC2CC2)c1 (stereo not given),1.4
5,Cn1nccc1CN1CCOC(c2cccc(Nc3ccccn3)n2)C1 (stereo not given),5.54
6,NC(=O)C1CCN(C(=O)CCSCc2ccccc2)CC1,8.64
7,COc1ccccc1N1CCN(C(=O)CCc2nncn2C)C(C)C1 (stereo not given),24.5
8,CC(C)COc1cncc(N(C)C2CCN(c3ncccn3)CC2)n1,7.4
9,Oc1cc(C2CCCCN2Cc2cccs2)nc(-c2ccccn2)n1 (stereo not given),23.4
10,COC(=O)[C@@H]1C[C@@H](O)CN1Cc1ccn(-c2ccc(F)cc2)n1,-3.45
11,O=C(CN1CCOCC1)N(c1ccccc1)c1ccccc1,8.05
12,Cc1nc(C)n(CCC(=O)NCC2CCCOC2)n1 (stereo not given),10.8
13,COc1ccc2c(c1)OCC(CNC1CCc3nc(C)nn3C1)=C2 (stereo not given),7.59
14,CC(CNC(=O)c1cc(Cn2cnc3ccccc32)[nH]n1)N1CCCC1 (stereo not given),-5.09
15,Cc1cc(Cl)c(C)c(S(=O)(=O)N2CCN(Cc3ccccn3)CC2)c1Cl,1.09
16,Cc1cc(C(=O)N2CCCC(c3ccc(C(=O)O)cc3)C2)c(C)o1 (stereo not given),4.65
17,Cc1nc(C)n(CC2CCCN2c2ncnc3sccc23)n1 (stereo not given),1.91
18,COCCNc1ncnc2c1CCN(C(=O)CC1CCC(=O)N1)CC2 (stereo not given),15.1
19,CNC(=O)Cc1ccc(NC(=O)NCC(C)c2ncc(C)s2)cc1 (stereo not given),-3.25
20,CC1CCN(CCNC(=O)c2sccc2C2CC2)CC1,5.67

row,SMILES,Percent Effect [%]
1,O=C(C1CC(c2ccccc2)=NO1)N1CCCCc2ccccc21 (stereo not given),4.65
2,N#Cc1cccc(N2CCC(CO)(CCOc3ccccc3)CC2)n1,3.85
3,CC(C)c1nc(CN(C)Cc2ncccc2C(=O)O)cs1,4.59
4,CS(=O)(=O)c1ccc(CNC(=O)NCc2cc[nH]n2)cc1,-5.06
5,CC(C)c1nnc2n1CCN(Cc1cc(Cl)c3c(c1)OCO3)C2,8.76
6,Cc1cccc(C)c1Nc1noc2c1CN(C(=O)c1c[nH]nc1C)CC2,6.37
7,CN(C)Cc1cn(-c2ccccc2C(=O)NCCC2CCCN2C)cn1 (stereo not given),-16.8
8,CC(NCc1cccc(NC(=O)C2CCCCC2)c1)c1cnn(C)c1 (stereo not given),4.61
9,CCc1c(C)nn2c(O)cc(C3CCN(C(=O)c4ccn(C)n4)C3)nc12 (stereo not given),-4.46
10,CC(O)CN(C)S(=O)(=O)c1ccc(C#N)cc1F (stereo not given),1.31
11,CN(CCO)Cc1cc(Cl)ccc1OCC(O)CN1CCCCCC1 (stereo not given),0.752
12,CC(CN1CCOC1=O)NC(=O)c1cccc(Cl)c1Cl (stereo not given),10
13,CC(CNC(=O)CCn1cncn1)N1CCc2ccccc21 (stereo not given),6.66
14,Cc1ccc(CNC(=O)c2ccc(=O)n(C)n2)c(OCC2CC2)c1,14.4
15,COc1ccc(NC(=O)c2cnc(C3CCN(C)CC3)nc2C)cc1,3.65
16,Cc1cnc(Nc2cccc(C3CCCN3Cc3cn(C)nc3C)n2)s1 (stereo not given),21.4
17,Cc1cc(-c2ccnn2C)nc(C2CCN(S(C)(=O)=O)CC2)n1,9.22
18,CN(C)Cc1cnn(-c2ccccc2C(=O)NCCC2CCCN2C)c1 (stereo not given),5.44
19,Cc1ccc(S(=O)(=O)Cc2nsc(N(C)C)n2)c(C)c1,-0.477
20,O=C(Nc1ccccn1)c1ccc(F)c(S(=O)(=O)NC2CC2)c1,1.7
